ChEMBL document CHEMBL1201862, “PubChem BioAssay data set” (2004)
Among all 390,000 compounds or so, about 17,000 (4.4%) were called active. Not shown: some 8% with an inconclusive outcome. This is one part of a sample in which actives are shown more often than they occur. The calls are words filed in the database; no cut-off is given here.

target: T1, Lysine-specific demethylase 4A (Homo sapiens) (UniProt O75164); experiment: qHTS Assay for Inhibitors of JMJD2A-Tudor Domain. [Related pubchem assays (depositor defined):AID504402]; format: functional
T1 sequence (whole entry): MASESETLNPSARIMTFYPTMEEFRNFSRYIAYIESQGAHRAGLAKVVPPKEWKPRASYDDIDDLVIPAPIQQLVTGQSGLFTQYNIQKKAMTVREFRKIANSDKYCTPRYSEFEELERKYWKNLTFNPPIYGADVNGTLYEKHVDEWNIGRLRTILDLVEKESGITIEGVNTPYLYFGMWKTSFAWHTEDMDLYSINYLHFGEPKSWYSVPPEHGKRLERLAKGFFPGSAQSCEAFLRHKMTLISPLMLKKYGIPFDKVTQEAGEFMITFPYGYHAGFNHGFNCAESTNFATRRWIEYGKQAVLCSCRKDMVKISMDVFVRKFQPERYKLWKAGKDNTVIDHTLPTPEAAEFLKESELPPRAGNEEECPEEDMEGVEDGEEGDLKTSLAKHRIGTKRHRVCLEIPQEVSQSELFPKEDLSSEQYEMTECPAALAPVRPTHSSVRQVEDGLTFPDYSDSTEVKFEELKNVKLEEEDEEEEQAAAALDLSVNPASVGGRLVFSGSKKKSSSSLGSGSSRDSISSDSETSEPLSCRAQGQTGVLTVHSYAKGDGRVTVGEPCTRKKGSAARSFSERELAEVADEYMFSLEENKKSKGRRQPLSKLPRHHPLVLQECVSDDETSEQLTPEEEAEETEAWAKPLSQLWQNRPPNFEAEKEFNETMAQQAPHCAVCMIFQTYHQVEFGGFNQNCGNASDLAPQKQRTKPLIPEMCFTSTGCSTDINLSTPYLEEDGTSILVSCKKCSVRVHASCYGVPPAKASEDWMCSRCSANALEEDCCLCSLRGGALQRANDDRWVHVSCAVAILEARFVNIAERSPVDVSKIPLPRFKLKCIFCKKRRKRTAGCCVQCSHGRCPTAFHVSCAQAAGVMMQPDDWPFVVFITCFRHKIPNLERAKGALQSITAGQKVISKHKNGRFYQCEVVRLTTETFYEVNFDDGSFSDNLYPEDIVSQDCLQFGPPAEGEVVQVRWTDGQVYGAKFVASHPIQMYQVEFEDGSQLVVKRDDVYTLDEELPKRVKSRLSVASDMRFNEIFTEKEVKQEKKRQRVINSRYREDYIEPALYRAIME

Potency, active:
CCCc1nnc(NC(=O)C2C(=O)c3cccc4c3N(CC4)C2=O)s1 (stereo not drawn) 44.7 µM
Cl.N[C@@H](CCC(=O)O)C(=O)O 20 µM
Cl.NC(CCC(=O)O)C(=O)O (stereo not drawn) 3.55 µM
